The record followed here is PubChem BioAssay (NCI).

What all share (test): NCI-60 one-dose screen, 48 h (100 = growth as untreated, 0 = no growth, -100 = all killed)
Details in all cases: 10 µM unless noted

Experiment [1] has as its system SK-MEL-2 melanoma.
In experiment [2] the test system is EKVX NSCLC.
In experiment [3] the test system is SN12C renal.
The subject of experiment [4] is UO-31 renal.
The test system of experiment [5] is TK-10 renal.
Experiment [6] relates to ACHN renal.
For experiment [7], the system named is CAKI-1 renal.
Experiment [8] deals with A498 renal.
Experiment [9] has as its system CCRF-CEM leukemia.
Experiment [10] deals with MOLT-4 leukemia.

Each structure is given as a SMILES string. This is part of a sample that, as a whole, favours compounds with a hit. Of some 83,000 tested, about 20% had one in any assay.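 Interpretation: 100, growth as untreated; towards 0, rising growth inhibition; 0, no net growth; 0 to -100, cell death. Compounds scoring below 10 were considered active.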 Values without a mark were called inactive. Calls of active or inactive are those of the source.

In the case of `O=C(CSc1nnc(-c2ccc(-c3nc4ccccc4[nH]3)cc2)o1)Nc1ccc(Cl)cc1`, the growth in experiment [1] was 70.6%; in [2] it was 16.2%; in [3], 19.6%; in experiment [4] it was 57.8%; in experiment [5], 59.5%; in [6], -86.8% (active). The growth is 17.1% in experiment [7], 132% in [8], 32.5% in experiment [9] and 6.05% (active) in [10].
On to `O=C(NC(=S)N1CCN(c2ncnc3c2cnn3-c2ccccc2)CC1)c1ccc(Br)cc1`, for which the growth was 87.4% in [1]; 76.4% in [2]; 48.4% in [3]; 70.7% in experiment [4]; 127% in [5]; 69.2% in experiment [6]. For the same compound, the growth in experiment [7] is 47.8%; in experiment [8] it was 104%; in experiment [9] it was 81.2%; in experiment [10] it was 81.5%.
As to `O=C1/C(=C/c2cnc(-c3ccccc3)s2)SC(=S)N1Cc1ccc2c(c1)OCO2`, the growth in [1] was 72.7%; in experiment [2], 79.3%; in [3], 72.9%; in [4], 86.5%; in experiment [5], 78.4%; in [6], 42.1%. Besides, the growth in experiment [7] was 37.3%; in [8], 45.2%; in experiment [9], 87.2%; in experiment [10], 99.2%.
Turning to `Nc1nnc(CS(=O)(=O)c2ccccc2)s1`, the growth is 113% in experiment [1]; 103% in experiment [2]; 106% in [3]; 77.1% in [4]; 98.7% in experiment [5]; 104% in [6]. The growth was 88.8% in experiment [7], 137% in experiment [8], 102% in experiment [9] and 103% in experiment [10].
With `Oc1ccc(F)c(Nc2nc(SCCN3CCOCC3)nc3c2cnn3CC(Cl)c2ccc(Br)cc2)c1` (stereo not given), the growth is 33.5% in experiment [1]; 30% in experiment [2]; 32.3% in [3]; 16.9% in [4]; 68.6% in experiment [5]; 16.5% in [6]. Also, the growth in experiment [7] is 24%; in experiment [8] it was 63.1%; in experiment [9], -3.71% (active); in experiment [10], 6.17% (active).
Regarding `Cc1ccc(-c2cc(C(=O)N=Nc3c(O)[nH]c4ccc(F)cc34)c3ccccc3n2)cc1`, the growth is 107% in [1]; 29.8% in experiment [2]; 18.1% in experiment [3]; 77.5% in [4]; 106% in experiment [5]; 42.8% in experiment [6]. Also, the growth in [7] was 62.9%; in experiment [8], 187%; in experiment [9], 92.4%; in experiment [10], 65.3%.
As for `CN1CCN(C(=O)Oc2cc3c(c4ccccc24)[C@H](CCl)CN3C(=O)c2cc3cc(OCCCN4CCC4)ccc3[nH]2)[C@H]2CSSC[C@H]21`, the growth was -92.7% (active) in experiment [1]; -38.3% (active) in experiment [2]; -7.03% (active) in experiment [3]; -11.4% (active) in [4]; 4.65% (active) in [5]; -11.6% (active) in [6]. In addition, the growth in experiment [7] was 6.04% (active); in [8], -17.6% (active); in experiment [9], -25.8% (active); in [10] it was -11.6% (active).
For `COC(=O)CSC1=C(C)C(=O)C(OC)=C(OC)C1=O`, the growth is 103% in [1]; 91% in experiment [2]; 96.2% in [3]; 80.7% in [4]; 106% in experiment [5]; 96.4% in experiment [6]. The growth in experiment [7] is 77.4%; in [8] it was 90.4%; in experiment [9], 25%; in experiment [10] it was 17.5%.
Turning to `O=C(CSc1nc2sc3c(c2c(=O)n1-c1ccc(Cl)cc1)CCCC3)N/N=C/C=C/c1ccccc1`, the growth in experiment [1] is -29.3% (active); in [2], 39.7%; in experiment [3], 15.4%; in experiment [4], 85.1%; in [5] it was -19% (active); in experiment [6], 25.3%. For the same compound, the growth was 38.5% in experiment [7], -40.8% (active) in [8], -33.7% (active) in experiment [9] and -24.4% (active) in experiment [10].
As to `Cc1ccc(C2CC(c3ccc(S(=O)(=O)NCCNc4nc(N(C)C)nc(N5CCOCC5)n4)cc3)=Nc3c(N)nc(N)nc3N2)cc1` (stereo not given), the growth is 86.2% in experiment [1]; 38.4% in [2]; 51.5% in experiment [3]; 36.9% in experiment [4]; 96.4% in [5]; 68.2% in experiment [6]. Further, the growth in [7] is 43.4%; in experiment [8] it was 105%; in experiment [9], 17.3%; in experiment [10], 3.09% (active).
For the compound `CCCCNc1ccc2c3c(cccc13)C(=O)N(c1cccc(-c3nn(-c4ccccc4)cc3-c3nc4ccccc4s3)c1)C2=O`, the growth in experiment [1] is 98.1%; in experiment [2], 96.4%; in experiment [3], 101%; in experiment [4], 70.4%; in experiment [5], 110%; in [6] it was 96.3%. The growth was 82.2% in experiment [7], 131% in [8], 105% in experiment [9] and 113% in [10].
For the compound `COc1ccc(N=Nc2c(N)nn3c(-c4ccc(F)cc4)ccnc23)cc1`, the growth in experiment [1] was 102%; in [2], 80.4%; in experiment [3], 89%; in [4] it was 99.6%; in experiment [5], 106%; in experiment [6], 110%. Further, the growth in experiment [7] was 94.5%; in experiment [8], 108%; in experiment [9], 59.9%; in experiment [10], 85.5%.
Take `COc1ccc(-c2cc(-c3cc(C(C)C)c(O)cc3C)nn2-c2ccc(S(N)(=O)=O)cc2)cc1`: the growth in experiment [1] is 54.7%; in experiment [2], 61.1%; in [3], 16%; in experiment [4], 39.1%; in [5], 58%; in experiment [6], 55.8%. Besides, the growth in experiment [7] was 63.9%; in [8] it was 87.7%; in experiment [9], 12.2%; in experiment [10] it was 14.7%.
